These results are taken from PubChem BioAssay AID2278 (National Center for Advancing Translational Sciences (NCATS), 2010).

Results filed as inconclusive are left out. Calls of active or inactive are those of the source. Calls come from the whole dose curve; as a rule, active = well fitted curve in the direction sought with a large enough effect; inconclusive = small, poorly fitted or top-dose-only effect, or another doubt; inactive = no such curve, though single readings can be large or run the other way.

The target of the experiment is Group 10 secretory phospholipase A2 (Mus musculus) (UniProt Q9QXX3). In words: Secondary Assay for Inhibitors of Ubiquitin-specific Protease USP2a: PLA2 Counterscreen. Particulars: purified murine PLA2, NBD C6-HPC fluorescence; series mostly up to 57.5 µM; activity change, negative = inhibition: at the top concentration. The source says: NIH Molecular Libraries Screening Centers Network [MLSCN] NIH Chemical Genomics Center [NCGC] MLSCN Grant: XO1-MH079852-01 PI Name: Nicholson, Ben. Progenra Inc, Malvern, PA NCGC Assay Overview: Homeostasis of cellular proteins is maintained through a combination of synthesis and degradation. The pathway that accounts for the majority of protein degradation is the ubiquitin-proteasomal pathway. Ubiquitin (Ub) is highly conserved in all cells and the generation of a multi-Ub chain typically targets proteins for degradation by the proteasome. However, ubiquitination is highly reversible and dynamic. Deubiquitination, the reverse process, is catalyzed through the action of enzymes referred to as isopeptidases or deubiquitinating enzymes (DUBs). This group of enzymes is collectively responsible for maintaining adequate pools of free ubiquitin and regulating the ubiquitination status of cellular proteins. The class of DUBs referred to as the ubiquitin-specific proteases (USP) family functions endoproteolytically to cleave Ub chains from a wide range of protein substrates. USP2a deubiquitinates fatty acid synthase (FASN) which has recently been identified as an emerging oncology target. To identify inhibitors of USP2a a cell-free assay was employed. This is assay is a counterscreen used for the for the USP2a-PLA2 coupled assay. In this assay the murine PLA2 reporter enzyme is screened alone using NBD C6-HPC (Invitrogen) as a fluorogenic substrate.
Sequence of Group 10 secretory phospholipase A2 (Mus musculus) (Q9QXX3 whole entry, looked up): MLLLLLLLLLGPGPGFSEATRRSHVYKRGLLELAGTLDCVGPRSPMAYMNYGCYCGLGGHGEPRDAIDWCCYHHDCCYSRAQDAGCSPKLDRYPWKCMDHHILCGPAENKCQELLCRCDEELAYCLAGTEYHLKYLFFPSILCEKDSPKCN
NCGC Assay Protocol Summary: The assay buffer, prepared fresh at the day of the assay, contains 20mM Tris-HCl pH 8.0, 2mM CaCl2, 2mM beta-mercaptoethanol, 0.1% DMSO. 3ul of 10nM (5nM final) free PLA2, which is stored on ice, is dispensed into a medium-binding black solid Kalypsys 1,536 well plate using the Aurora BioRaptr. The assay plate is then pinned with 23nL compound with the Kalypsys pintool. The controls were pinned as follows: row 31 2M NEM and row 32 DMSO. Subsequently, 3uL 40uM (20uM final) NBD C6-HPC (stored on ice and protected from light) were dispensed into the plate using the BioRaptr dispenser. Plates were read immediately on an Envision (Perkin Elmer) plate reader using wavelengths of Ex 460nm /Em 535nm. Then, the assay plates were incubated for 2.5 hours and read again on the Envision using the same settings. Data were normalized to the to AC100 inhibition (NEM). Concentration-response curves were fitted to the normalized data and the concentration-response curves were then classified based on curve quality (r2), response magnitude and degree of measured activity. The time zero reading was used to flag fluorescence artifacts. Keywords: ubiquitination, deubiquitination, proteases, profluorescent, MLSMR, MLSCN, NIH Roadmap, qHTS, NCGC
A general note: Counterscreens check selectivity or assay interference.
For the compound `Cc1ccc(-n2nc3c(=O)n(CCCC(=O)NCCc4ccccc4Cl)nc(C)c3c2C)cc1`, the “activity change, negative = inhibition” value is -24% (inactive). As to `CCCCCC(=O)N1c2ccccc2C(C)(c2ccccc2)CC1(C)C` (stereo not given), the “activity change, negative = inhibition” value is -32.1% (inactive). `CCOC(=O)C1CCCN(c2c(C(=O)c3ccc(C)cc3)cnc3ccc(OCC)cc23)C1` (stereo not given): the “activity change, negative = inhibition” value is -35.2% (inactive). As to `O=c1c(O)c(-c2cc(O)c(O)c(O)c2)oc2cc(O)cc(O)c12`, the “activity change, negative = inhibition” value was 11.3% (inactive). Same read-out and setting: then `COc1ccc(C(=O)/C=C/c2cn(CC(O)CN(CC(C)C)CC(C)C)c3ccccc23)cc1OC` (stereo not given), with -33.5% (inactive); and `Cc1ccc2scc(N3CCN(c4cccc(C(F)(F)F)c4)CC3)c(=O)c2c1`, with 5% (inactive); and `Cc1nn(C(=O)c2cccc([N+](=O)[O-])c2C)c(C)c1S(=O)(=O)N1CCCCCC1`, with -15.4% (inactive). As to `COC(=O)c1c(NC(=O)CS(=O)(=O)c2ccc(C)cc2)sc2c1CCCCC2`, the “activity change, negative = inhibition” value is 8.66% (inactive). Turning to `CCc1ccc(C(=O)c2c(N)c(-c3nc(-c4ccc5c(c4)OCO5)cs3)c3ccccn23)cc1`, the “activity change, negative = inhibition” value is -25.3% (inactive). `O=C(CSc1nc(=O)n(Cc2ccccn2)c2c1CCC2)Nc1ccccc1`: the “activity change, negative = inhibition” value was 13% (inactive). With `CCCc1cc(=O)oc2c3c(ccc12)OCN(Cc1ccc(OC)cc1)C3`, the “activity change, negative = inhibition” value was -28.7% (inactive). `Cc1cc(C)c2nc(N(Cc3cccnc3)C(=O)CCS(=O)(=O)c3ccccc3)sc2c1`: the “activity change, negative = inhibition” value is 6.88% (inactive). Regarding `Cc1c(C(=O)N(C)C)sc2c1c(=O)n(-c1ccc(Cl)c(Cl)c1)c(=O)n2CC(=O)Nc1ccc(Br)cc1F`, the “activity change, negative = inhibition” value was -22.1% (inactive). For the compound `CCCCn1c(SCC(=O)NCCCOC)nc2c(sc3ccccc32)c1=O`, the “activity change, negative = inhibition” value was 4.02% (inactive). As to `O=C(CSc1nc2ccsc2c(=O)n1-c1ccc(Br)cc1)NCc1ccccc1`, the “activity change, negative = inhibition” value is -5.48% (inactive).

As for `CCC(C)NC(=O)CSc1nc2cc3c(cc2c(=O)n1Cc1ccc(C(=O)NCCc2ccc(OC)c(OC)c2)cc1)OCO3` (stereo not given), the “activity change, negative = inhibition” value was 1.89% (inactive). Still for that read-out and setting: the figure for `CCc1cccc(NC(=O)CSc2ncccc2C(=O)Oc2ccccc2Cl)c1` is -4.88% (inactive).

On to `COc1ccc2c(c1)c1c(c(=O)n(-c3ccc(OC)c(OC)c3)c(=O)n1Cc1ccccc1C)n2C`, for which the “activity change, negative = inhibition” value was -27.4% (inactive).

For the compound `CC(=O)Nc1ccc(NC(=O)Cn2nc(C(=O)Nc3ccc(C)cc3)ccc2=O)cc1`, the “activity change, negative = inhibition” value is 9.94% (inactive). `COc1ccc(C2C=C(c3ccc(Br)cc3)Nc3nnnn32)c(OC)c1` (stereo not given): the “activity change, negative = inhibition” value is 6.25% (inactive). As to `Cc1nnc(SCC(=O)NCc2ccccc2F)c2nn(-c3ccc(Cl)cc3)c(C)c12`, the “activity change, negative = inhibition” value was 6.11% (inactive). Consider `COc1cc(C2C(C(=O)Nc3ccccc3C)=C(C)Nc3nc(SCc4cc(C)ccc4C)nn32)ccc1O` (stereo not given), for which the “activity change, negative = inhibition” value is 15.6% (inactive).

Turning to `O=C(CCS(=O)(=O)c1ccccc1)N(Cc1cccnc1)c1nc2c(Cl)cccc2s1`, the “activity change, negative = inhibition” value is 8.8% (inactive). Take `Cc1cc(C)cc(NC(=O)c2sc3nc4n(c(=O)c3c2C)N=C(c2ccccc2)CS4)c1`: the Potency is 20 µM (active).

As for `CCOc1ccc(C2=C(C(C)=O)Sc3nnc(C)n3N2C(C)=O)cc1`, the “activity change, negative = inhibition” value is 9.3% (inactive). On to `Oc1c(C(Nc2ccccn2)c2ccccc2F)ccc2cccnc12` (stereo not given), for which the “activity change, negative = inhibition” value is 8.56% (inactive).

`COc1ccc(Cl)cc1NC(=O)CSc1nc(=O)[nH]c2c1CCC2`: the “activity change, negative = inhibition” value was 8.64% (inactive). Regarding `COc1ccc(C2=CC(c3cccc(C)c3)n3nnnc3N2)cc1` (stereo not given), the “activity change, negative = inhibition” value is -30.1% (inactive). Consider `Cc1ccc([C@H]2Nc3ccc(S(=O)(=O)Nc4cccc(Cl)c4C)cc3[C@H]3C=CC[C@H]32)cc1`, for which the “activity change, negative = inhibition” value is -20.1% (inactive). For `CCC(=O)C1=C(c2ccc(OC)c(OC)c2)N(C(=O)CC)n2c(CC)nnc2S1`, the “activity change, negative = inhibition” value is 9.52% (inactive).
